Measured values from PubChem BioAssay (NCATS).
“And” between values parts separate entries of the source, which are not always exact repeats. Identical values can stand only once. Records with an inconclusive call do not appear. Where a call stands in place of a potency, no number is given. Unmarked numbers belong to inactive results. The source made the active and inactive calls. Calls follow the shape of the dose curve; as a rule, active = well fitted curve in the direction sought with a large enough effect; inconclusive = small, poorly fitted or top-dose-only effect, or another doubt; inactive = no such curve, though single readings can be large; an effect the other way counts as inactive or inconclusive.

Columns and labels:
[1] = system: Zika virus NS2B-NS3 protease (unlinked); test: Optimization of GU AMC qHTS for Zika virus inhibitors: Unlinked NS2B-NS3 protease assay (AID 1347151); also: nearly all actives have a fitted effect of over 80% in size; also: potency is read from the fitted curve at half-maximal effect; as to activity change, negative = inhibition: series mostly up to about 52 µM
Outline: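 Noncovalent NS2B hydrophilic domain–NS3 protease complex (25 nM final) in 10 mM Tris-HCl pH 8.0, 0.01% Tween 20; AMC substrate, room temperature 15 min (~20% conversion); fluorescence change normalized, 4-parameter Hill fit.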

[2] = system: Zika virus NS2B-NS3 protease; test: Primary screen GU AMC qHTS for Zika virus inhibitors (AID 1347154); also: nearly all actives have a fitted effect of over 70% in size; also: potency is read from the fitted curve at half-maximal effect
Outline: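 Fluorogenic AMC-substrate cleavage by noncovalent NS2B-NS3 protease complex (25 nM, pH 8.0 Tris buffer with Tween 20) followed for 15 minutes at room temperature (~20% conversion). Percent inhibition from ex340/em450 signal change, fitted by 4-parameter Hill equation.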

Furin (Homo sapiens) = Furin (Homo sapiens) (UniProt P09958); test: Furin counterscreen qHTS for Zika virus inhibitors (AID 1347149); also: nearly all actives have a fitted effect of over 70% in size; also: potency is read from the fitted curve at half-maximal effect;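 as to activity change, negative = inhibition: fluorescence gain from furin cutting a BOC-RVRR-AMC peptide substrate over 15 min; top concentration of the series differs between compounds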
Furin (Homo sapiens), sequence (P09958 whole entry, looked up): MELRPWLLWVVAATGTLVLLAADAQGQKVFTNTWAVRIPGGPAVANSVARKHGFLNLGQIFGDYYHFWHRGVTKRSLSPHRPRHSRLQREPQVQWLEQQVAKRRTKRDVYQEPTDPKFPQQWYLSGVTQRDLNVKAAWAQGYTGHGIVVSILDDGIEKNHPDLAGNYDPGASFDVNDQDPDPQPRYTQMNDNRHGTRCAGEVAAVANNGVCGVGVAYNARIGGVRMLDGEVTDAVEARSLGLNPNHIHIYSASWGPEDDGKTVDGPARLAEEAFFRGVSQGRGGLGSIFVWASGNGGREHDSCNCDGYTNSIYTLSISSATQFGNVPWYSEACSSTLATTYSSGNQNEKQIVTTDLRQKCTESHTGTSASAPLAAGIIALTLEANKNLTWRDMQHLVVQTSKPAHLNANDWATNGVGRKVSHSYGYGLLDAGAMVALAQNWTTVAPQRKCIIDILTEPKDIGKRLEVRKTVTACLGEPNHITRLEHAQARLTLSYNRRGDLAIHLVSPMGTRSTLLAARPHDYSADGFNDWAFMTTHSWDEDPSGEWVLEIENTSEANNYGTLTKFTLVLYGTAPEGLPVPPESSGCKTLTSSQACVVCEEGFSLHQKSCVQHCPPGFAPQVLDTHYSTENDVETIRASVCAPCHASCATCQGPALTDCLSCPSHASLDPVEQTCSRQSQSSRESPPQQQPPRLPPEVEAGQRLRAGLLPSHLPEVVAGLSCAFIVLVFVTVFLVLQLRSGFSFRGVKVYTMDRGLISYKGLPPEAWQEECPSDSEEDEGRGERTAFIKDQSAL
Source text: Avindra Nath, Ph.D., National Institute of Neurological Disorders and Stroke (NINDS), Bethesda, MD
Radhakrishnan Padmanabhan, Ph.D., Georgetown University (GU), Washington D.C.
Zika Virus causes congenital defects, including microcephaly and is associated with Guillain-Barre syndrome, eningoencephalitis and myelitis in infected adult. […] Using a target-based approach, we hope to establish a screening paradigm to uncover novel, cell-active NS2B-NS3 protease (Zika Virus) specific inhibitors from NCATS' collection of small molecules using qHTS.
Four assay panel was created to identify potential Zika Virus inhibitors. Namely, (1) GU unlinked NS2B-NS3 AMC tagged protease qHTS, (2) GU unlinked NS2B-NS3 Rhodamine tagged protease qHTS, (3) NINDS linked NS2B-NS3 AMC tagged protease qHTS, (4) NINDS linked NS2B-NS3 Rhodamine tagged protease qHTS. Active compounds were re-acquired and re-screened to confirm inhibition. Inhibitors were further screened against various confirmatory and counterscreens in dose response format.
Early Translation Branch (ETB)
National Center for Advancing Translational Sciences (NCATS), Rockville, MD
National Institute of Health (NIH), Bethesda, Maryland
1536-well Furin BOC-RVRR-AMC Protocol:
Human recombinant Furin Serine Protease was purchased from Peprotech (catalog #450-47; full length; Rocky Hill, NJ). Briefly, 3 microL of enzyme (final concentrations of 5 nM), in assay buffer (100 mM HEPES pH 7.0, 1 mM CaCl2 with 0.01% Triton X-100) were dispensed into a 1,536-well solid-bottom black plate (Greiner Bio One, Monroe, NC). […] Plates were then read immediately on a ViewLux High-throughput CCD imager (PerkinElmer, Waltham, MA) equipped with standard UV fluorescence optics (340(30) nm excitation, 450(20) nm emission), then incubated (37C, protected from light) for 15 or 30 minutes (~9% conversion). The change in fluorescence intensity over the 15-minute reaction period was normalized against no-inhibitor and no-enzyme controls and the resulting percent inhibition data were fitted to a 4-parameter Hill equation. […]

[3] = system: Zika virus NS2B-NS3 protease (linked construct); test: Confirmatory screen NINDS AMC qHTS for Zika virus inhibitors (AID 1347152); also: nearly all actives have a fitted effect of over 70% in size; also: potency is read from the fitted curve at half-maximal effect;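 as to activity change, negative = inhibition: AMC fluorescence gain from cleaved Bz-Nle-KRR-AMC substrate over 15 min; top concentration of the series differs between compounds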
Source text: Assay Submitters (PI): Avindra Nath, Ph.D., National Institute of Neurological Disorders and Stroke (NINDS), Bethesda, MD Radhakrishnan Padmanabhan, Ph.D., Georgetown University (GU), Washington D.C. Zika Virus causes congenital defects, including microcephaly and is associated with Guillain-Barre syndrome, eningoencephalitis and myelitis in infected adult. […] Using a target-based approach, we hope to establish a screening paradigm to uncover novel, cell-active NS2B-NS3 protease (Zika Virus) specific inhibitors from NCATS' collection of small molecules using qHTS. […] Four assay panel was created to identify potential Zika Virus inhibitors. Namely, (1) GU unlinked NS2B-NS3 AMC tagged protease qHTS, (2) GU unlinked NS2B-NS3 Rhodamine tagged protease qHTS, (3) NINDS linked NS2B-NS3 AMC tagged protease qHTS, (4) NINDS linked NS2B-NS3 Rhodamine tagged protease qHTS. Active compounds were re-acquired and re-screened to confirm inhibition. Inhibitors were further screened against various confirmatory and counterscreens in dose response format. Early Translation Branch (ETB) National Center for Advancing Translational Sciences (NCATS), Rockville, MD National Institute of Health (NIH), Bethesda, Maryland
Materials: For the linked assay, Nath lab (NINDS) provided the purified linked NS2B-NS3 protease which is consists of hydrophilic domain of NS2B linked to the NS3 protease domain by a flexible (-[…]-) linker. Control compound aprotinin is obtained from Thermo Scientific (#78432; Waltham, Massachusetts). […] Plates were then read immediately on a ViewLux High-throughput CCD imager (PerkinElmer, Waltham, MA) equipped with standard UV fluorescence optics (340(30) nm excitation, 450(20) nm emission) then incubated (room temperature, protected from light) for 15 minutes (~20% conversion). The change in fluorescence intensity over the 15-minute reaction period was normalized against no-inhibitor and no-enzyme controls and the resulting percent inhibition data were fitted to a 4-parameter Hill equation. […]

[4] = Confirmatory screen GU Rhodamine qHTS for Zika virus inhibitors qHTS (AID 1347157); conditions: purified enzyme assay, Rhodamine110 substrate fluorescence, 15 min; also: potency is read from the fitted curve at half-maximal effect; nearly all actives have a fitted effect of over 70% in size
Outline: (§1)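 In dose–response format, inhibition of unlinked protease (25 nM) was measured with 1.5 microM bis-peptide Rhodamine110 substrate. Aprotinin served as the intraplate control.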

[5] = system: Zika virus NS2B-NS3 protease (unlinked complex); test: Primary screen GU Rhodamine qHTS for Zika virus inhibitors: Unlinked NS2B-NS3 protease assay (AID 1347159); also: potency is read from the fitted curve at half-maximal effect; nearly all actives have a fitted effect of over 60% in size
Outline: as §1

[6] = system: Zika virus NS2B-NS3 protease (linked construct); test: Primary screen NINDS Rhodamine qHTS for Zika virus inhibitors (AID 1347160); also: potency is read from the fitted curve at half-maximal effect; nearly all actives have a fitted effect of over 55% in size
Outline: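 Each compound, titrated, sat 15 min with 25 nM linked protease before 1.5 microM Rhodamine110 substrate went in. Fluorescence gain over the next 15 min, in pH 8.0 Tris with Tween 20, gave Hill-fitted curves.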

[7] = Confirmatory screen NINDS Rhodamine qHTS for Zika virus inhibitors (AID 1347161); conditions: purified enzyme assay, Rhodamine110 substrate fluorescence, 15 min; also: potency is read from the fitted curve at half-maximal effect; nearly all actives have a fitted effect of over 60% in size
Outline: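 Rhodamine110-peptide cleavage (1.5 µM substrate) by 25 nM linked NS2B-NS3 enzyme at pH 8.0 (Tris, Tween 20), after 15 min RT preincubation with compounds; 15-min fluorescence change normalized to controls and Hill-fitted.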

[8] = system: Zika virus NS2B-NS3 protease (linked); test: 384 well plate NINDS AMC confirmatory qHTS for Zika virus inhibitors (AID 1347163); also: potency is read from the fitted curve at half-maximal effect; nearly all actives have a fitted effect of over 50% in size
Outline: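 Enzyme (5, 30 or 60 nM final) first met test compounds for ~15 min. The AMC-tagged peptide Ac-VKTGKR-AMC followed at 30 microM. Fluorescence was then recorded at 25 min and scaled against no-enzyme and no-inhibitor wells.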

[9] = system: Zika virus NS2B-NS3 protease (unlinked complex); test: Confirmatory screen GU AMC qHTS for Zika virus inhibitors (AID 1347153); also: nearly all actives have a fitted effect of over 70% in size
Outline: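 Unlinked NS2B-NS3 complex (25 nM) in 10 mM Tris-HCl pH 8.0, 0.01% Tween 20 preincubated 15 min with compound, then 10 microM Bz-Nle-KRR-AMC (Km 18.3 µM). Fluorescence change over 15 min, normalized, Hill-fitted.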

In the case of `OCCN1CCN(CCCN2c3ccccc3Sc3ccc(Cl)cc32)CC1`, the Potency [1] is reported as “inactive” and the Potency [2] is reported as “inactive”.
For `O=C1NC(=O)[C@@]2(CCOc3ccc(F)cc32)N1`, the Potency [1] was “inactive” and the Potency [2] was “inactive”.
In the case of `N[C@H](C(=O)O)c1ccc(O)cc1`, the Potency (Furin (Homo sapiens)) is reported as “inactive”, the Potency [1] is reported as “inactive” and the Potency [2] is reported as “inactive”.
For `CNCCC(Oc1ccc(C(F)(F)F)cc1)c1ccccc1` (configuration not stated), the Potency [1] was “inactive” and the Potency [2] was “inactive”.
In the case of `OCc1cc(C(O)CNCCCCCCOCCCCc2ccccc2)ccc1O` (configuration not stated), the Potency [1] is reported as 26.7 µM (active).
In the case of `N=c1c[n+](N2CCOCC2)[n-]o1`, the Potency [1] is reported as “inactive”.
For `Cc1cc(C(C#N)c2ccc(Cl)cc2)c(Cl)cc1NC(=O)c1cc(I)cc(I)c1O` (configuration not stated), the Potency (Furin (Homo sapiens)) was 7.64 µM (active) and 13.9 µM (active), the Potency [3] was 11.1 µM (active) and the Potency [2] was 3.98 µM (active). The Potency [4] was 1.75 µM (active) and 1.56 µM (active), the Potency [5] was 1.78 µM (active) and the Potency [6] was 3.16 µM (active). The Potency [7] was 2.78 µM (active) and 2.21 µM (active) and the Potency [8] was 4.47 µM (active).
For `Nc1cc(=O)[nH]c(N)n1`, the Potency [1] was “inactive” and the Potency [2] was “inactive”.
In the case of `NC1[C@H]2CN(c3nc4c(cc3F)c(=O)c(C(=O)O)cn4-c3ccc(F)cc3F)C[C@@H]12` (some centres not stated), the Potency (Furin (Homo sapiens)) is reported as 24.1 µM (active), the Potency [1] is reported as 23.8 µM (active) and the Potency [3] is reported as “inactive”. The outcome [9] was “inactive” and the Potency [2] was “inactive”.
For `CCN(CC)CCNC(=O)c1c(C)[nH]c(/C=C2\C(=O)Nc3ccc(F)cc32)c1C`, the Potency [1] was “inactive” and the Potency [2] was “inactive”.
In the case of `Cc1c(O)cccc1C(=O)N[C@@H](CSc1ccccc1)[C@H](O)CN1C[C@H]2CCCC[C@H]2C[C@H]1C(=O)NC(C)(C)C`, the Potency [1] is reported as “inactive” and the Potency [2] is reported as “inactive”.
For `C[C@](N)(Cc1ccc(O)cc1)C(=O)O`, the Potency [1] was “inactive” and the activity change, negative = inhibition [2] was -1.38% [at 4.99 µM].
With `CN(C)CCCN1c2ccccc2CCc2ccccc21` the Potency [1] was “inactive” and the Potency [2] was “inactive”.
For `CC(=O)c1ccc2c(c1)N(CCCN(C)C)c1ccccc1S2`, the Potency [1] was “inactive” and the Potency [2] was “inactive”.
With `CN(C)CCCN1c2ccccc2Sc2ccc(Cl)cc21` the Potency [1] was “inactive” and the Potency [2] was “inactive”.
In the case of `CNCCCC1c2ccccc2C=Cc2ccccc21`, the Potency [1] is reported as 26.7 µM (active).
With `CC(C)(C)c1onc(OCP(=O)(O)O)c1CC(N)C(=O)O` (configuration not stated) the Potency [1] was “inactive”.
For `CC[C@H]1CN2CCc3cc(OC)c(OC)cc3[C@@H]2C[C@@H]1C[C@H]1NCCc2cc(OC)c(OC)cc21`, the Potency [1] was “inactive” and the Potency [2] was “inactive”.
